The source made the active and inactive calls. Unless noted, the rule behind the calls is not given here.
How the values were obtained:
[1] = compound effects on lung adenocarcinoma cell viability – A549, calcein-AM fluorescence, 48 h, basal, profiling panel (AID 1162); settings: higher = more signal; note: test concentration not given here
[2] = compound effects on differentiated 3T3-L1 adipocyte viability – cell-based, 3T3-L1 adipocytes, calcein-AM fluorescence, 48 h, basal, profiling panel (AID 1163); settings: 3T3-L1 adipocytes viability, higher = more signal; note: test concentration not given here
[3] = compound effects on hepatocellular carcinoma cell viability – HepG2, calcein-AM fluorescence, 48 h, basal, profiling panel (AID 1164); settings: higher = more signal; note: test concentration not given here
[4] = compound effects on multiple myeloma cell viability – MM1S, calcein-AM fluorescence, 48 h, basal, profiling panel (AID 1165); settings: higher = more signal;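 note: viability of MM1S multiple myeloma cells under basal unstimulated conditions; test concentration not given here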
[5] = calcein-AM signal in unstimulated myeloma cells – cell-based, calcein-AM fluorescence, 48 h, PK04 Diversity Set, profiling panel (AID 1166); settings: RPMI8226 myeloma viability, higher = more signal;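 note: cells grown under basal conditions without added stimulus; test concentration not given here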
[6] = JC-1 mitochondrial signal, unstimulated HepG2 cells – cell-based, JC-1 fluorescence, 24 h, 100 nL compound, profiling panel (AID 1167); settings: HepG2 mitochondrial potential, higher = more signal; note: test concentration not given here
[7] = JC-1 mitochondrial signal, unstimulated adipocytes – cell-based, JC-1 fluorescence, 3T3-L1 adipocytes, 24 h, 100 nL compound, profiling panel (AID 1168); settings: JC-1 mitochondrial fluorescence, higher = more signal, called active from +8 up or from −8 down; note: test concentration not given here
[8] = JC-1 mitochondrial signal, unstimulated myeloma cells – cell-based, JC-1 fluorescence, RPMI8226, 24 h, 100 nL compound, profiling panel (AID 1169); settings: JC-1 mitochondrial potential fluorescence, higher = more signal; note: test concentration not given here
[9] = JC-1 mitochondrial signal, unstimulated MM1S myeloma – cell-based, JC-1 fluorescence, 24 h, 100 nL compound, profiling panel (AID 1170); settings: MM1S mitochondrial potential, higher = more signal; note: test concentration not given here
[10] = resazurin metabolic signal in A549 cells – cell-based, resazurin fluorescence, 24 h, PK04 Diversity Set, profiling panel (AID 1171); settings: A549 viability, higher = more signal, called active from +8 up or from −8 down; note: test concentration not given here
[11] = resazurin metabolic signal in HepG2 cells – cell-based, resazurin fluorescence, 24 h, PK04 Diversity Set, profiling panel (AID 1172); settings: HepG2 viability, higher = more signal; note: test concentration not given here
[12] = budding yeast growth changes without added modifier – OD600, strain BY4716, 24 h, basal condition, primary screen (AID 1173); settings: S. cerevisiae BY4716 growth, OD600, 24 h; higher = more signal, called active from +8 up or from −8 down
[13] = viability profiling in MM1S myeloma cells – cell-based, resazurin fluorescence, basal, 24 h, PK04 Diversity Set, profiling panel (AID 1174); settings: higher = more signal, called active from +8 up or from −8 down; note: test concentration not given here
[14] = target: Dihydroorotate dehydrogenase (quinone), mitochondrial (Plasmodium falciparum (isolate 3D7)) (UniProt Q08210); assay: inhibition of P. falciparum DHODH – biochemical, C-terminal His tag, absorbance 600 nm, primary screen (AID 1175); settings: PfDHODH enzyme, DCIP absorbance 600 nm; higher = more signal, called active from +8 up or from −8 down;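 note: recombinant parasite enzyme with a five histidine tag at its C terminus; test concentration not given here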
Sequence of Dihydroorotate dehydrogenase (quinone), mitochondrial (Plasmodium falciparum (isolate 3D7)) (Q08210 whole entry, looked up): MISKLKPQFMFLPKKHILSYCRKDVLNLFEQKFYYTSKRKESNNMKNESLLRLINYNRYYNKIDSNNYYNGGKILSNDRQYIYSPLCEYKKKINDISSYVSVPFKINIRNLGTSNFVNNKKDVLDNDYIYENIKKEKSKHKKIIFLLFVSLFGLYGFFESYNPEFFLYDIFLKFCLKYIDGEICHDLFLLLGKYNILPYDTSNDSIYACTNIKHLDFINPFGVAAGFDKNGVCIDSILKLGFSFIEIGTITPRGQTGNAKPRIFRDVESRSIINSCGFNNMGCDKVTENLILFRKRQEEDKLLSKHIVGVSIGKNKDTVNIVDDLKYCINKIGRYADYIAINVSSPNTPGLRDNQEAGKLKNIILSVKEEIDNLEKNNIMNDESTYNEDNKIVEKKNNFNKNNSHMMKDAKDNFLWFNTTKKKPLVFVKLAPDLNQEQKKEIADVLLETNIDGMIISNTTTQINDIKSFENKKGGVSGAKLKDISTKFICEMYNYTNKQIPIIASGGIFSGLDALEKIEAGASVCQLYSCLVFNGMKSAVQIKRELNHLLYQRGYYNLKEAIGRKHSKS

[15] = inhibition of PAO1 biofilm formation – strain PAO1, LB-PBS medium, absorbance 600 nm, primary screen (AID 1176); note: test concentration not given here; settings: P. aeruginosa PAO1 growth/biofilm, A600, 12 h; higher = more signal
[16] = growth modulation of vineyard yeast isolate – strain RM11-1a, OD600, basal, 24 h, primary screen (AID 1177);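 note: cultures grown under basal conditions with no added stressor; test concentration not given here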; settings: S. cerevisiae RM11-1a growth, OD600, 24 h; higher = more signal, called active from +8 up or from −8 down
[17] = growth of efflux-deficient E. coli DRC39 – strain DRC39, OD650, 24 h, E. coli filamentation inducers, primary screen (AID 1178);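 note: growth measured as culture turbidity by optical density at 650 nm; test concentration not given here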; settings: E. coli DRC39 acrAB, higher = more signal, called active from +8 up or from −8 down
[18] = growth of efflux-deficient E. coli DRC39 – strain DRC39, OD650, 48 h, E. coli filamentation inducers, primary screen (AID 1179);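 note: screen aims at cell division blockers that make cells filament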; settings: E. coli DRC39 delta-acrAB growth, higher = more signal, called active from +8 up or from −8 down
[19] = viability profiling in RPMI8226 myeloma cells – cell-based, resazurin fluorescence, basal, 24 h, PK04 Diversity Set, profiling panel (AID 1180); settings: higher = more signal;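 note: RPMI8826 multiple myeloma cell line at 5000 cells per well; test concentration not given here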
[20] = target: E3 ubiquitin-protein ligase XIAP (Homo sapiens) (UniProt P98170); assay: small molecules binding XIAP protein – biophysical, small-molecule microarray, fluorescence 635 nm, primary screen (AID 1181); settings: higher = more signal;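 note: score merges 667 nm emission and signal to noise over triplicate slides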
Sequence of E3 ubiquitin-protein ligase XIAP (Homo sapiens) (P98170 whole entry, looked up): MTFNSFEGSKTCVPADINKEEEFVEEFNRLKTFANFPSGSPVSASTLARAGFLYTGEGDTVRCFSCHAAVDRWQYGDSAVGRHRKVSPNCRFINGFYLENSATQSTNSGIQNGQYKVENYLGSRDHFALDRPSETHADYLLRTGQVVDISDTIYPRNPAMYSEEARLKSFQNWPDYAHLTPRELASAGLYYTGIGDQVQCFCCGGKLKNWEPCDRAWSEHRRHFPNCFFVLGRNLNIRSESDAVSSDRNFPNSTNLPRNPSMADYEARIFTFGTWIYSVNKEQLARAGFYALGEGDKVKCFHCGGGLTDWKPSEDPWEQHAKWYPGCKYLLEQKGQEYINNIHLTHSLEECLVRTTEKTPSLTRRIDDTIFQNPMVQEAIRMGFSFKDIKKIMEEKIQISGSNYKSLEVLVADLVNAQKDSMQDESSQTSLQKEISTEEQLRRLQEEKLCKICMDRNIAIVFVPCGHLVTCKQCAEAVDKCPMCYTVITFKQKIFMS

SMILES | z-score [1] | z-score [2] | z-score [3] | z-score [4] | z-score [5] | z-score [6] | z-score [7] | z-score [8] | z-score [9] | z-score [10] | z-score [11] | z-score [12] | z-score [13] | composite z-score [14] | z-score [15] | z-score [16] | z-score [17] | z-score [18] | z-score [19] | composite z-score [20]
O=C1OCCC/C=C\[C@H]2OC34C=CCN(Cc5ccccc5)C(=O)[C@H]3N(CCO)C(=O)[C@@H]4C12 (stereo not given in full) | 0.457 | -0.728 | 1.21 | 1.64 | 0.998 | 1.03 | 0.857 (inactive) | -0.0351 | -0.27 | 0.263 (inactive) | -0.122 | -0.662 (inactive) | 0.99 (inactive) | -0.0771 (inactive) | -0.152 (inactive) | -0.23 (inactive) | 1.68 (inactive) | 1.89 (inactive) | 0.936 | 0.0015
COC(=O)[C@]1(Cc2ccccc2N=[N+]=[N-])N=C(c2ccc(OCCCO)cc2)O[C@@H]1c1ccccc1CN=[N+]=[N-] | -3.36 | -0.677 | -5.59 | -3.59 | -3.98 | -1.76 | -1.07 (inactive) | -1.16 | -2.61 | -2.26 (inactive) | -4.43 | 1.24 (inactive) | -8.15 (active) | 1.71 (inactive) | 1.16 (inactive) | 1.94 (inactive) | -0.307 (inactive) | -0.609 (inactive) | -7.07 | -0.0277
CCOC(=O)C1=CCC(c2ccncc2)N(S(=O)(=O)c2ccc(C)cc2)C1 (stereo not given) | -1.72 | -0.784 | -1.37 | -2.28 | -1.31 | -1.41 | 0.561 (inactive) | 0.115 | -1.61 | -0.44 (inactive) | -0.226 | -0.867 (inactive) | -1.14 (inactive) | -1.2 (inactive) | -0.433 (inactive) | -0.364 (inactive) | -0.0978 (inactive) | 0.737 (inactive) | -1.25 | -0.197
C=CCNC(=O)[C@H]1[C@@H]2C(=O)O[C@@H](c3ccccc3)[C@@H](c3ccccc3)N2[C@@H](c2ccc(O)cc2)[C@]12C(=O)Nc1ccc(C#CCC(C(=O)OC)C(=O)OC)cc12 | 0.33 | -0.0589 | 0.102 | -2.95 | -4.12 | -0.922 | -0.363 (inactive) | -0.891 | 0.111 | 0.0955 (inactive) | -0.111 | 0.24 (inactive) | 0.0789 (inactive) | -7.4 (inactive) | 0.293 (inactive) | 0.249 (inactive) | -0.254 (inactive) | -0.0535 (inactive) | -3.01 | 0.256
CC(C)N1C(=O)[C@@]2(Cc3ccccc31)c1ccccc1C(=O)N(Cc1ccccc1)[C@H]2c1ccc(CO)cc1 | -0.128 | 0.0609 | -0.112 | -0.436 | -0.617 | -0.0756 | -0.0814 (inactive) | 0.122 | 0.687 | 0.247 (inactive) | -0.147 | 2.07 (inactive) | 0.144 (inactive) | -19.1 (active) | 0.338 (inactive) | 1.69 (inactive) | 0.367 (inactive) | -0.665 (inactive) | 0.0769 | -0.337
C=CCNC(=O)[C@@H]1[C@H]2C(=O)O[C@H](c3ccccc3)[C@H](c3ccccc3)N2[C@H](c2ccc(OCCO)cc2)[C@@]12C(=O)N(C(=O)OCCOC)c1ccccc12 | -0.514 | 0.484 | 0.332 | 0.374 | -0.562 | 2.15 | 0.89 (inactive) | -1.05 | 0.332 | -0.0659 (inactive) | 0.0303 | 1.98 (inactive) | -0.522 (inactive) | 0.659 (inactive) | 2.69 (inactive) | 3.16 (inactive) | 0.446 (inactive) | 0.282 (inactive) | -0.289 | 0.0623
CCCC1(C(=O)OC)C=C2C(=C(C(C)C)C(=O)C2C)CN1 (stereo not given) | -1.47 | 0.273 | -0.0319 | 0.313 | -0.316 | -1.45 | -1.43 (inactive) | -0.613 | -0.458 | -0.898 (inactive) | -0.964 | 1.67 (inactive) | -1.13 (inactive) | -1.05 (inactive) | 0.495 (inactive) | 0.391 (inactive) | -0.314 (inactive) | 0.0752 (inactive) | -1.44 | 0.227
CO[C@H]1O[C@H](CO)[C@@H](OC(=O)Nc2cccc(F)c2)[C@H](OC(=O)c2cc3ccccc3[nH]2)[C@H]1OC(=O)c1cc2ccccc2[nH]1 | 1.16 | 0.437 | 0.387 | 0.0134 | 0.804 | -1.56 | 2.42 (inactive) | -0.397 | -0.415 | -2.49 (inactive) | -2.49 | -0.21 (inactive) | -2.63 (inactive) | -0.603 (inactive) | 1.1 (inactive) | -0.67 (inactive) | 0.181 (inactive) | 1.02 (inactive) | -2.46 | 0.331
CC(C)Cc1ccc(CN2CC[C@@H](NC(=O)c3ccccc3)C2)cc1 | 0.0665 | -0.418 | -0.179 | -3.15 | -2.77 | -0.251 | 0.343 (inactive) | -0.442 | -1.38 | 0.247 (inactive) | -0.375 | -7.1 (inactive) | -0.18 (inactive) | 0.228 (inactive) | -0.0248 (inactive) | 2.05 (inactive) | 0.295 (inactive) | 0.118 (inactive) | -0.193 | -0.135

Reference: PubChem BioAssay
